# Compounds without any hit were thinned out: in the full panel of roughly 83,000, 20% have a hit.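 The endpoint reported here, percent growth, reads 100 for growth as untreated, 0 for no net growth and -100 for all cells dead.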 A number with no mark means an inactive call. Activity calls are given as the source filed them. The calls were made as follows: active = growth percent below 10; inactive = the rest.
# Legend:
# Assay in all cases: NCI-60 one-dose screen, 48 h (100 = growth as untreated, 0 = no growth, -100 = all killed)
# [1] = test system: SK-MEL-2 melanoma; settings: 10 µM unless noted
# [2] = test system: EKVX NSCLC; settings: 10 µM unless noted
# [3] = test system: SN12C renal; settings: 10 µM unless noted
# [4] = test system: UO-31 renal; settings: 10 µM unless noted
# [5] = test system: TK-10 renal; settings: 10 µM unless noted
# [6] = test system: ACHN renal; settings: 10 µM unless noted
# [7] = test system: CAKI-1 renal; settings: 10 µM
# [8] = test system: A498 renal; settings: 10 µM unless noted
# [9] = test system: CCRF-CEM leukemia; settings: 10 µM unless noted
# [10] = test system: MOLT-4 leukemia; settings: 10 µM unless noted
# [11] = test system: SR leukemia; settings: 10 µM unless noted
# [12] = test system: RPMI-8226 leukemia; settings: 10 µM unless noted
# [13] = test system: OVCAR-8 ovarian; settings: 10 µM unless noted
# [14] = test system: OVCAR-5 ovarian; settings: 10 µM unless noted
# [15] = test system: OVCAR-4 ovarian; settings: 10 µM unless noted
# [16] = test system: SK-OV-3 ovarian; settings: 10 µM unless noted
# [17] = test system: IGROV1 ovarian; settings: 10 µM unless noted
# [18] = test system: HS 578T breast; settings: 10 µM unless noted
# [19] = test system: NCI/ADR-RES ovarian; settings: 10 µM unless noted
# [20] = test system: OVCAR-3 ovarian; settings: 10 µM unless noted
Compound,growth [1],growth [2],growth [3],growth [4],growth [5] [%],growth [6],growth [7],growth [8],growth [9],growth [10],growth [11],growth [12],growth [13],growth [14] [%],growth [15],growth [16],growth [17],growth [18],growth [19],growth [20]
C#C[C@]1(O)CC[C@H]2[C@@H]3CC=C4c5sc(Nc6cc(Cl)ccn6)nc5CC[C@]4(C)[C@H]3CC[C@@]21C,-4.31% (active),-1.83% (active),53.6%,-51.3% (active),35.4,32.5%,-19.9% (active),-42.4% (active),9.26% (active),4.35% (active),4.56% (active),-22.9% (active),48.7%,47.5,68.1%,-1.88% (active),40.1%,-3.53% (active),34.7%,
NS(=O)(=O)c1ccc(Nc2nc(N/N=C/c3ccc([N+](=O)[O-])cc3)nc(Nc3ccccc3)n2)cc1,18.2%,83.7%,27.4%,81.9%,93.8,82.6%,50.6%,18.5%,11.8%,11.9%,15.6%,43.3%,33.2%,82,55.8%,67.8%,52.1%,53.5%,93.3%,
COc1ccc(Cn2cc3c(c2-c2ccccc2)CCCc2cnoc2-3)cc1[N+](=O)[O-],60.4%,78.9%,82.2%,55.5%,109,87.1%,50.5%,66.8%,52.6%,47%,32.6%,59%,80.2%,93.4,68.8%,74.8%,64%,64.3%,42.5%,
CNC(=O)c1cc(Oc2ccc3nc(NC(=O)c4ccc(CN5CCN(C)CC5)c(C(F)(F)F)c4)sc3c2)ccn1,98.7%,59.3%,76.4%,58.5%,104,76.9%,53.3%,80.3%,49.9%,39.2%,-4.18% (active),19.6%,73.8%,80.7,52.4%,87.1%,80.1%,52.9%,78%,
O=C1c2c(c3c4cccnc4[nH]c3c3ccc4ccccc4c23)C(=O)N1CCN1CCOCC1,98.4%,86.7%,68.4%,54.5%,112,41.3%,46.2%,69%,23.9%,7.9% (active),21.8%,42.5%,47.2%,98.3,84.4%,86.9%,57.7%,82.1%,47%,
O=C1c2c(c3c4cc(Br)ccc4[nH]c3c3ccc4ccccc4c23)C(=O)N1CCN1CCNCC1,113%,85.9%,84.8%,58.7%,148,69.6%,66.1%,97.1%,3.91% (active),4.47% (active),-14.3% (active),-9.87% (active),57.3%,113,103%,93.6%,68.5%,115%,69.5%,
COc1cc(/C=C/C(=O)c2ccc(N3CCN(C)CC3)cc2)ccc1F,115%,88.4%,81.2%,56.5%,124,79%,63.6%,98.7%,53.8%,88.5%,28.3%,28.4%,88.9%,81.6,75.9%,99.3%,56.6%,104%,82.8%,
Oc1ccc(-c2nnc(SCc3ccc(O)c4ncccc34)o2)cc1,17%,15.6%,6.09% (active),-5.74% (active),13.6,3.36% (active),3.35% (active),-8.21% (active),12.1%,16.5%,37.4%,4.27% (active),15.9%,27.1,9.9% (active),-3.56% (active),3.93% (active),-0.346% (active),7.18% (active),6.01% (active)
N#Cc1c(-c2ccccc2)cc(-c2c[nH]c3ccccc23)nc1-c1c[nH]c2ccccc12,97.7%,83.1%,95.6%,68.3%,124,96.4%,87.3%,98.7%,103%,102%,96.7%,101%,98.7%,103,104%,93.3%,82.1%,93.4%,98.3%,
C#CCOc1ccc(/C=N/Nc2nc(-c3cc4cc(Br)cc(Br)c4oc3=O)cs2)cc1,109%,92.2%,92.1%,88.5%,142,98.8%,88.1%,85.4%,94.4%,62.8%,71%,97.1%,100%,102,83.1%,104%,98.9%,91.3%,94.9%,
COc1ccc(-c2nnc(/N=C3/C(=O)Nc4ccc(Br)cc43)o2)cc1,101%,91.7%,107%,81.3%,143,93.7%,88.8%,91.9%,96%,96.1%,97.8%,96.2%,99.9%,107,101%,108%,91.9%,116%,102%,
O=C1CSC(=O)N1Cc1cc2ccccc2nc1Cl,94.7%,98.7%,97.4%,77.7%,98.5,104%,86.1%,106%,107%,102%,98.2%,98.8%,98.7%,101,99.2%,110%,99.9%,97.1%,105%,
O=C1c2c(c3c4cc(Br)ccc4[nH]c3c3ccc4ccccc4c23)C(=O)N1CCN1CCCCC1,112%,81.1%,41.1%,48.7%,132,18.5%,31.2%,72.7%,-0.774% (active),-1.44% (active),-21.6% (active),-36.5% (active),-51.8% (active),99.8,95.2%,57%,59.8%,104%,6.23% (active),
NNC(=O)c1sc2nc(-c3cnccn3)cc(-c3cccs3)c2c1N,102%,86.8%,95.5%,75.9%,118,95.4%,87.6%,79.5%,62.7%,77%,86.5%,107%,93.8%,99.1,74.4%,92.1%,89.5%,119%,105%,84.5%
O=C(c1ccc(O)cc1)[C@@H]1[C@@H]2CCCN2[C@@]2(C(=O)N(C(=O)c3ccc(F)cc3)c3ccccc32)[C@H]1c1ccc(F)cc1,110%,83.4%,87.3%,60.4%,143,90%,70.1%,82.5%,67.2%,68%,60.8%,75.6%,93.2%,111,91.1%,104%,63.1%,105%,98.8%,
Cc1ccc(-c2csc(N/N=C/c3nc4ccccc4n3C3CC3)n2)cc1,74.7%,97.5%,82.8%,16.1%,141,1.34% (active),77.9%,78.3%,-20.9% (active),37.3%,25.1%,84.8%,18.9%,105,93.1%,120%,57.8%,88.5%,72.9%,
